Reference: ChEMBL document CHEMBL3433997, “St. Jude Leishmania screening dataset” (2016)

Legend:
Assay type in all cases: functional
[1] = biological target: Solute carrier family 2, facilitated glucose transporter member 1 (Homo sapiens) (UniProt P11166); test: ST_JUDE_LEISH: Cytotoxicity at 2uM final concentration against transgenic Leishmania Mexicana promastigotes LmGLUT1 that are glucose transport deficient and complemented with the human glucose transporter GLUT1. Activity is measured by DNA content using SYBR green in vitro
[2] = biological target: Hexose transporter 1 (Plasmodium falciparum) (UniProt O97467); test: ST_JUDE_LEISH: Cytotoxicity at 2uM final concentration against transgenic Leishmania Mexicana promastigotes LmPfHT that are glucose transport deficient and complemented with the Plasmodium falciparum hexose transporter. Activity is measured by DNA content using SYBR green in vitro
[3] = biological target: Glucose transporter (Leishmania mexicana) (UniProt O61059); test: ST_JUDE_LEISH: Cytotoxicity at 2uM final concentration against transgenic Leishmania Mexicana promastigotes LmGT2 that are glucose transport deficient and complemented with the L. Mexicana glucose transporter 2. Activity is measured by DNA content using SYBR green in vitro

Solute carrier family 2, facilitated glucose transporter member 1 (Homo sapiens), sequence (P11166 whole entry): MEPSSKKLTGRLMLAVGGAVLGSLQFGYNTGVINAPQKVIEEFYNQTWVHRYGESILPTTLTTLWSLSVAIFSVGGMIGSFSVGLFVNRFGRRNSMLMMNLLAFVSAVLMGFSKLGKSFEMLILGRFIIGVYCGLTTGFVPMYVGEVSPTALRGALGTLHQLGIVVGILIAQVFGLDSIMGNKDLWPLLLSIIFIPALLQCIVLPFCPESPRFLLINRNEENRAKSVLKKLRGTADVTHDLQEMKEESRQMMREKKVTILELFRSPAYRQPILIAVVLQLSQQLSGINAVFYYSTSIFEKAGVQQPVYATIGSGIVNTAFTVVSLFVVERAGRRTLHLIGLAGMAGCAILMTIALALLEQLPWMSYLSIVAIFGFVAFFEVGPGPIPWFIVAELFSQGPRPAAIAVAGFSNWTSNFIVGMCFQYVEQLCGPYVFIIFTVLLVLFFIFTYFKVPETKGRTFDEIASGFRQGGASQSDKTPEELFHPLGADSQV

| Structure (SMILES) | inhibition [1] | inhibition [2] | inhibition [3] |
| --- | --- | --- | --- |
| O=C(c1cccs1)N1N=C(c2cccs2)CC1c1cccc([N+](=O)[O-])c1 (stereo not drawn) | 8.21% | 5.4% | 7.21% |
| Cc1ccc(-c2cc(C(=O)Nc3ccc(S(=O)(=O)N4CCCCC4C)cc3)n[nH]2)c(O)c1 (stereo not drawn) | -0.81% | -0.31% | -0.79% |
| CCOc1ccc(C(C)NC(=O)c2cc(Cl)ccc2OC)cc1OCC (stereo not drawn) | -0.81% | 0.16% | -2.78% |
| Fc1ccc2[nH]c(-c3ccccc3)nc2c1CN1CCC(N2CCCC2)CC1 | -0.78% | 0.83% | 2.29% |
| O=C(/C=C/c1ccc(CNCCN2CCOCC2)cc1)NCCc1ccccc1 | 0.21% | -1% | 0.2% |
| CNC(=O)Cc1ccc(C(=O)Nc2cccc(-c3csc(-c4nc5ccccc5[nH]4)c3)c2)cc1 | -2.64% | -0.06% | 1.68% |
| COc1cc(N(Cc2ccc(F)cc2)C(=O)c2ccc(-c3ccccc3)cc2)ccc1OCCN1CCCC1 | 9.7% | 5.41% | 7.12% |
| Cc1cccc(CN2CCC(C(=O)Nc3ccc(-c4nc5ccccc5[nH]4)cc3)CC2)n1 | 2.6% | 2.69% | 3.71% |
| CC(C)N1CCN(C(CN2CCN(CCCOc3ccc4ccccc4c3)CC2)c2ccc(F)cc2)CC1 (stereo not drawn) | 1.8% | 1.79% | -0.76% |
| Cc1cc(N(C)C)nc(Nc2ccc(NC(=O)c3c(F)cccc3Cl)cc2)n1 | 7.36% | 7.84% | -0.01% |
| CSC1=NC(=Nc2c(C)cccc2C)C2(CCCCC2)N1c1ccccc1Cl | -1.1% | -1.21% | -2.07% |
| Cc1cc(-c2cccc3c(C(=O)N4CCc5cc6nccc(N7CCCN(C)CC7)c6cc54)cccc23)cc(C)n1 | -0.39% | 1.02% | 1.14% |
| Cc1ccc(-c2ccc3c(c2)C=C(C(=O)NCC2CCN(CC4CCN(C(=O)/C=C/c5ccc(Cl)c(Cl)c5)CC4)CC2)CCC3)cc1 | 1.1% | 0.59% | -0.85% |
| CC(C)CNC(=O)c1ccnc(-c2ccc(CNC3Cc4ccccc4C3)cc2)c1 | -0.85% | -0.27% | -1.63% |
| Cc1ccc(N)cc1-c1nc(NC2CC(C)(C)NC(C)(C)C2)nc2c1ccc(=O)n2-c1c(F)cccc1F | 0.73% | 1.28% | 2.03% |
| CN1CCCc2cc(NC(=O)c3cc(-c4ccc(Cl)cc4)cs3)ccc2C1 | 2.24% | 0.77% | 1.79% |
| O=C(Nc1ccnc2ccccc12)NC1CCN(CCc2ccccc2)CC1 | 12.1% | 10.9% | 7.91% |
| CC(Cc1ccc(C(=O)OC(c2ccccc2)c2ccccc2)cc1)NCC(O)c1ccccc1 (stereo not drawn) | 0.9% | 0.98% | -0.61% |

| Structure (SMILES) | inhibition [1] | inhibition [2] | inhibition [3] |
| --- | --- | --- | --- |
| Cc1ccc(O)c(Nc2c3c(c(C#N)c4nc5ccccc5n24)CCC3)c1 | 2.48% | 1.2% | -0.54% |
| COC(=O)c1cc(C(O)CNC(C)CCCc2ccccc2)ccc1O (stereo not drawn) | 0.96% | -0.05% | -0.85% |
| O=S(=O)(NCCN1CCCC1)c1cccc(-c2cccc(CNCCc3cccs3)c2)c1 | 11.7% | 12% | 8.7% |
| O=C(/C=C/c1ccc(Cl)c(Cl)c1)N1CCC(CN2CCC(c3nc4ccccc4n3CCCO)CC2)CC1 | 4.72% | 4.22% | 5.85% |
| Cc1ccc(Nc2nc(C)cc(NCc3ccc(-n4ccnc4)cc3)n2)cc1 | 5.83% | 10.8% | 10.4% |
| CCN1CCC(N(Cc2ccc(-c3ccc(C(F)(F)F)cc3)cc2)C(=O)Cn2c(SCc3ccc(F)cc3)nc(=O)c3c2CCC3)CC1 | -0.04% | -0.63% | -2.05% |
| CC(=O)Nc1nc(C(=O)Nc2cccc(-c3cccc(-c4nc5cccc(C)c5[nH]4)c3)c2)cs1 | 6.67% | 1.89% | 14.6% |
| CCN1C(=O)C(=NN=C(S)N2CCCC2)c2ccccc21 | -0.3% | -1.51% | -3.35% |
| O=C(Nc1cccc(Cl)c1)c1cnc(N2CCN(c3ccncc3)CC2)c(Cl)c1 | 23.4% | 42% | 12.7% |
| CC(=O)N1c2ccccc2C(C)=CC1(C)C | -0.17% | -0.45% | -1.02% |
| N#Cc1cccc(C(=O)N2CCOC(CCN3CCC(c4ccccc4)CC3)(c3ccc(Cl)c(Cl)c3)C2)c1 (stereo not drawn) | 4.51% | 2.24% | 2.33% |
| CC(C)=CCc1c(-c2ccc(O)cc2O)oc2c3c(cc(O)c2c1=O)OC(C)(C)C=C3 | 5.72% | 4.6% | 6.57% |
| COc1ccc2ncc(F)c(CCN3CCC(NCc4ccc5c(c4)CCO5)CC3)c2n1 | 16.7% | 21.4% | 20.6% |
| CC1(C)NC(N)=NC(=N)N1OCCSCCON1C(=N)N=C(N)NC1(C)C | -0.9% | 0.07% | -0.26% |
| N=C(N)NN=Cc1c2ccccc2c(Cl)c2c(Cl)cccc12 | 24.6% | 26.2% | 10.2% |
| CN(C1CCC(NC(=O)/C=C/c2ccccc2)CC1)C1CC2(CCN(C(=O)OC(C)(C)C)CC2)c2ccccc21 (stereo not drawn) | 9.97% | 5.58% | 6.01% |
| N#Cc1cccc(C(=O)NC2CCN(c3ccnc(Nc4ccc(F)cc4)n3)C2)c1 (stereo not drawn) | 2.56% | 2.47% | 0.63% |
| FC(F)(F)c1ccc2[nH]c(-c3ccc(-c4cccc(CNCC5CCCO5)c4)cc3)nc2c1 (stereo not drawn) | 3.87% | 2.83% | 2.68% |
